Results filed as inconclusive are left out. The source made the active and inactive calls. The call rests on the fitted dose curve; in most records, active means well fitted curve in the direction sought with a large enough effect; inconclusive means small, poorly fitted or top-dose-only effect, or another doubt; inactive means no such curve, though single readings can be large; an effect the other way counts as inactive or inconclusive.
Assays:
[1] = system: Zika virus NS2B-NS3 protease; assay: Primary screen GU AMC qHTS for Zika virus inhibitors (AID 1347154); further: nearly all actives have a fitted effect of over 70% in size
How it was run: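 Fluorogenic AMC-substrate cleavage by noncovalent NS2B-NS3 protease complex (25 nM, pH 8.0 Tris buffer with Tween 20) followed for 15 minutes at room temperature (~20% conversion). Percent inhibition from ex340/em450 signal change, fitted by 4-parameter Hill equation.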

[2] = Counterscreen qHTS for small molecule stabilizers of the endoplasmic reticulum resident proteome: GLuc-NoTag assay (AID 1508627);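 further: SH-SY5Y cells given compound then 100 nM thapsigargin to empty ER calcium; series mostly up to about 76 µM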
How it was run: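 Luminescence of Gaussia luciferase secreted into the medium (coelenterazine, 0.07x final, unlysed cells) was the read-out. Human SH-SY5Y neuroblastoma cells constitutively secreting untagged GLuc received compound for 19 h, then 100 nM thapsigargin for 4 h.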

[3] = target: Cytochrome P450 3A4 (Homo sapiens) (UniProt P08684); assay: qHTS Assay for Inhibitors and Substrates of Cytochrome P450 3A4 (AID 884); further: series mostly up to about 57 µM; nearly all actives have a fitted effect of over 50% in size
Sequence of Cytochrome P450 3A4 (Homo sapiens) (P08684 whole entry, looked up): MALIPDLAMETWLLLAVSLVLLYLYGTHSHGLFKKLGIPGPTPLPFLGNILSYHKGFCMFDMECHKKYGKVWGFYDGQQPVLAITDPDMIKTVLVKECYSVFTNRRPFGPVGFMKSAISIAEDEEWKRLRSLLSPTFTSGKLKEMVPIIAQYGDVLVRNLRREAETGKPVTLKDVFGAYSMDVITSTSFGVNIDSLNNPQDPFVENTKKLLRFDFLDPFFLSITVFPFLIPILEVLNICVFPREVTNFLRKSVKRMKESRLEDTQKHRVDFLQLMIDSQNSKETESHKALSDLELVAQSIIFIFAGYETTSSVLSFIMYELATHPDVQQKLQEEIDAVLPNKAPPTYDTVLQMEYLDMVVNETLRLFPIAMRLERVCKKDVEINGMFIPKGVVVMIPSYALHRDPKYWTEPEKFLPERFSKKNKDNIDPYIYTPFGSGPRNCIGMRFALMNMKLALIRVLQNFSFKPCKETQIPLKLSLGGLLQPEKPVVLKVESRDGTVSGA
How it was run: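 20 nM human CYP3A4 with 25 uM Luciferin-PPXE (at KM) in 200 mM KPO4, preincubated 10 min with compound; NADPH regeneration started a 60 min RT reaction. Luciferin detected by luminescence, normalized to 57 uM ketoconazole as full inhibition.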

[4] = Confirmatory qHTS for small molecule stabilizers of the endoplasmic reticulum resident proteome: Secreted ER Calcium Modulated Protein (SERCaMP) assay (AID 1508628); further: series mostly up to about 76 µM; nearly all actives have a fitted effect of over 40% in size
How it was run: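 SH-SY5Y cells stably expressing GLuc-SERCaMP, treated 16 h with compound (primary 1.53, 7.67, 38.3 uM; confirmation 11 concentrations, up to 76.6 uM), then 100 nM thapsigargin for 4 h. Secreted Gaussia luciferase in medium read by coelenterazine luminescence.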

[5] = target: Calcium and integrin-binding protein 1 (Homo sapiens) (UniProt Q99828); assay: Primary qHTS for Identification of Calcium Integrin Binding Protein 1 (CIB1) Competitor (AID 1508620)
Sequence of Calcium and integrin-binding protein 1 (Homo sapiens) (Q99828 whole entry, looked up): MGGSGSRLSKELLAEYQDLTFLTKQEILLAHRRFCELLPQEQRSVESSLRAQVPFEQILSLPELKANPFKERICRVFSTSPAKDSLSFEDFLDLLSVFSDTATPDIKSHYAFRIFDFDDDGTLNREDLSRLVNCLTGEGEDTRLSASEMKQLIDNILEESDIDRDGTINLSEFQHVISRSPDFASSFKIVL
How it was run: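 CIB1-GST (1 uM final) and compound incubated 15 min at room temperature before adding FITC-alphaIIb peptide tracer (100 nM final). Competition for binding read by fluorescence polarization (ex 480, em 540) after another 15 min at room temperature.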

[6] = NCATS anti-infectives library activity on HEK293 viability as a counter-qHTS vs the C. elegans viability qHTS (AID 1745854);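 further: HEK293 cells exposed to compounds for 24 hr before the viability read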
How it was run: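 Compounds were acoustically plated (several concentrations, 1:5, final up to 41.7 uM), then 1500 HEK293 cells added per well and incubated 24 hr at 37C, 5% CO2. CellTiter-Glo was added and luminescence read after 10 min.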

[7] = target: Glutathione peroxidase 1 (Homo sapiens) (UniProt P07203); assay: Primary qHTS Assay for Inhibitors of Recombinant Selenoprotein Glutathione Peroxidase 1 (GPX1) (AID 1845191); further: nearly all actives have a fitted effect of over 65% in size
Sequence of Glutathione peroxidase 1 (Homo sapiens) (P07203 whole entry, looked up): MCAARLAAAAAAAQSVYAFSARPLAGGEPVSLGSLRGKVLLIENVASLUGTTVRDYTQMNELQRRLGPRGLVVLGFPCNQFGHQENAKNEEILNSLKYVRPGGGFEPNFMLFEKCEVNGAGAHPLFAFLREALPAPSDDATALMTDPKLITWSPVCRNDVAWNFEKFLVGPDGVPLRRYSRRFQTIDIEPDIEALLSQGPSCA
How it was run: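 10 nM GPX1 + cpd, 30 min RT; start w/ 1 mM GSH, 0.5 mM cumene hydroperoxide, 0.5 mM NADPH, 100 nM GR, 0.01% BSA; buffer 50 mM Tris-HCl pH 7.5, 2 mM EDTA, 150 mM NaCl; Fl 340/450, 0 & 15 min.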

[8] = target: Phospholipid hydroperoxide glutathione peroxidase GPX4 (Homo sapiens) (UniProt P36969); assay: Primary qHTS Assay for Inhibitors of Recombinant Selenoprotein Glutathione Peroxidase 4 (GPX4) (AID 1845192); details: outcome: dose series up to 50 µM unless noted; further: nearly all actives have a fitted effect of over 65% in size
Sequence of Phospholipid hydroperoxide glutathione peroxidase GPX4 (Homo sapiens) (P36969 whole entry, looked up): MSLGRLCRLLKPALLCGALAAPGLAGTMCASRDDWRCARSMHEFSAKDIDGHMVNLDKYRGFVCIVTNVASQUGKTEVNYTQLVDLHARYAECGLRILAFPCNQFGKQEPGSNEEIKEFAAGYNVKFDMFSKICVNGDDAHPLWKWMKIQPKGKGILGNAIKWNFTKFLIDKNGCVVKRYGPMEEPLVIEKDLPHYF
How it was run: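 NADPH consumption, followed by fluorescence at 340/450 nm between 0 and 15 min, reports GPX4 activity via coupled glutathione reductase (100 nM). Enzyme 200 nM was pre-exposed to compound 30 min; 0.5 mM cumene hydroperoxide and 1 mM GSH served as substrates.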

Measured: Potency

COc1ccc(NC(=O)c2cc(OCCCN(C)C)nn2Cc2ccccc2)cc1
inactive: [1] | [2]

CCCCCCCCCCCCCCCC(=O)OC(CO)CO
inactive: [3] | [1] | [2] | [4]

CN(C)/C(N)=N/C(=N)N
inactive: [1] | [5] | [6] | [7] | [8] inactive [setting not given]
